Assay results taken from ChEMBL document CHEMBL1157539, “Thousands of chemical starting points for antimalarial lead identification” (Nature, 2010).

Columns and labels:
Plasmodium falciparum [1] = test: GSK_TCMDC: Inhibition of Plasmodium falciparum 3D7 in whole red blood cells, using parasite LDH activity as an index of growth. Test compounds present at 2uM; format: functional
Plasmodium falciparum [2] = test: GSK_TCMDC: Inhibition of Plasmodium falciparum Dd2 in whole red blood cells, using parasite LDH activity as an index of growth. Test compounds present at 2uM; format: functional

Row | Compound | Inhibition (Plasmodium falciparum [1]) [%] | Inhibition (Plasmodium falciparum [2]) [%]
1 | Cc1nc(C)c(-c2ccc(Oc3cccc(OC(F)(F)F)c3)cc2)c(O)c1Cl | 97 | 97
2 | CCS(=O)(=O)O.N=C(N)NC(=O)Nc1ccc(Cl)c([N+](=O)[O-])c1 | 97 | 9
3 | CC(=O)Oc1c(Br)c(C)nc(C)c1-c1ccc(Oc2ccc(OC(F)(F)F)cc2)cc1 | 98 | 97
4 | Nc1nc(N)c2c3c(ccc2n1)CCC3 | 92 | 2
5 | Br.CC(C)(C)OC(=O)N[C@@H](CS(=O)(=O)CCNC(=N)COCc1ccccc1)C(=O)OC(C)(C)C | 88 | 76
6 | CC(C)Cn1ccc2c3c(N)nc(N)nc3ccc21 | 96 | 96
7 | CCCc1cc(Cc2cnc(N)nc2N)cc2c1OC(C)(C)C2.Cl | 89 | 3
8 | COc1ccc(OC)c(Cc2c(C)nc3nc(N)nc(N)c3c2C)c1.Cl | 90 | 0
9 | CCN(CC)CCNc1cc(C)nc(NC(=N)Nc2ccc(Cl)cc2)n1.Cl | 100 | 0
10 | Cc1cccc(-c2c(C)nc(N)nc2N)c1 | 88 | 0
11 | Cl.Oc1ccc2c(CNC3CCCCC3)c(O)ccc2c1CNC1CCCCC1 | 100 | 100
12 | COc1cc(Cc2cnc3nc(N)nc(N)c3c2C)cc(OC)c1OC | 95 | 98
13 | O=c1c2ccc(Sc3ccccn3)cc2n(-c2ccccc2)c2cc(Sc3ccccn3)ccc12 | 89 | 70
14 | COc1cc(Cc2cnc(N)nc2N)cc(OCCCC#N)c1OC | 86 | 0
